One may read the inhibition as the change of the read-out against control, counted positive when it falls.

Values joined by “and” are separate entries in the source; they are usually repeats but may differ in a detail not shown here. Equal values may be shown once. Active and inactive are the calls of the source.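 How the source made its calls, unless noted: active means inhibition at or above 50% relative to wild type and mutant plate controls; inactive means inhibition below 50%.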

Assay [1] in a line: inhibitors of TNFa-induced NFkB p65 translocation, primary screen, imaging, HUVEC, MLSMR starter and 10KST1 sets (AID 438;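 active means inhibition above 20% together with a positive visual image hit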;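 further: compound added about 3h40 before a 20 min TNFalpha stimulation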;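 on inhibition: signal is the nuclear over cytoplasmic p65 intensity ratio per well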). To be noted: HUVEC TNFa-induced p65 nuclear translocation; cell count: measured here: nuclei count (cytotoxicity indicator), at 2.08 µM; inhibition: at 2 µM, stronger effect = higher value, 0% TNFa-plus-vehicle, 100% no-TNFa wells.
Assay [2] can be described thus: reduction of polyQ htt aggregates in cells – imaging, exon1htt(103Q)mCFP cells, high-content imaging, primary screen (AID 483;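 active means visual image review flags a hit and inhibition of aggregation exceeds 20%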;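 further: compound exposure lasted 3 days before fixation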;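 on nuclei count: percent of the per-plate median nuclei count of sample wells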). As to conditions: exon1htt(103Q)mCFP cell line, aggregate imaging, at 2 µM; inhibition of aggregation: stronger effect = higher value; nuclei count: measured here: cell count, toxicity.
A short description of assay [3]: endothelial E-selectin expression blockers – imaging, HUVEC, immunofluorescence, MLSMR starter and 10KST1 sets, primary screen (AID 487;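 active means visually confirmed hit in the image check and inhibition above 20%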;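 on inhibition: signal is fraction of cell area covered by stained E-selectin grains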;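 on nuclei count: 100% = median nuclei count of all wells on the same plate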). As to conditions: HUVEC TNFalpha-induced E-selectin immunofluorescence imaging, at 2 µM; inhibition: stronger effect = higher value; nuclei count: measured here: cell number, toxicity.
Assay [4] can be described thus: Primary imaging screen for DUSP6 inhibitors that restore phospho-Erk in transfected HeLa cells, chemical complementation (AID 609;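 active means compounds giving at least 50% inhibition in the cell-based MKP-3 phosphatase rescue imaging test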;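 on inhibition: phospho-Erk level distribution per well compared with pooled transfected vehicle control wells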). To be noted: HeLa MKP-3 transfected, phospho-Erk imaging KS statistic, at 10 µM, cells stimulated with TPA for 15 min.
Assay [5] has as its target Dual specificity protein phosphatase 6 (Homo sapiens) (UniProt Q16828). The assay is described as above. As to conditions: HeLa MKP-3 transfected, phospho-Erk imaging KS statistic; at 10 µM; stronger effect = higher value; cells stimulated with TPA for 15 min.
The target in assay [6] is Voltage-gated potassium channel subunit beta-2 (Rattus norvegicus) (UniProt P62483). As to the kind of experiment: inhibitors of rat Kvbeta2 reductase activity – biochemical, NADPH fluorescence, primary screen (AID 622;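 active means fluorescence slope higher than the sample average by over 3 SD, cut at about -0.22 in these data, passing the limit was not always enough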;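 further: slope of raw intensity against log time taken from 70 to 1610 s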). To be noted: recombinant KvBeta, 4-cyanobenzaldehyde reduction, at 10 µM, stronger effect = higher value.
For assay [7] the target is unchanged. Briefly: enhancers of rat Kvbeta2 NADPH turnover – biochemical, NADPH fluorescence, primary screen (AID 623;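 active means NADPH fluorescence slope more negative than the mean of all samples by about 3 SD, 99.7% confidence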;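 further: fluorescence intensity change per second fitted from 20 to 320 s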). To be noted: Recombinant KvBeta, NADPH fluorescence decrease slope, 10 min; at 10 µM; stronger effect = lower value.
The target of assay [8] is Alpha-2C adrenergic receptor (Homo sapiens) (UniProt P18825). Briefly: compounds altering alpha2C-coupled GIRK flux – cell-based, HEK293 alpha2C/GIRK1/2, thallium flux, primary screen (AID 624;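 active means fluorescence slope after compound addition differing from the mean of all screened samples at 99.7% confidence, in either direction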;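 further: slope of fluorescence ratio to pre-addition baseline per second over 15 to 24 s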). As to conditions: thallium flux BTC fluorescence, at 10 µM, actives lie on both sides.
Assay [9] in a line: inhibitors of larval lipid processing in zebrafish, primary screen, whole organism, PED6 fluorescence, gall bladder and intestine (AID 686;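 active means a full or partial loss of lipid-probe fluorescence in the fish gall bladder, intestine or both, judged by eye; inactive means no fluorescence loss, or compound toxic to the fish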;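 further: larvae 5 to 7 days old with five fish per well; signal comes from phospholipase A2 cleavage of quenched PED6 carried via bile; overnight exposure to compound and PED6 before scoring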). To be noted: Zebrafish larvae PED6 lipid processing, fluorescence scoring; screened at 20 µM (by protocol).
A short description of assay [10]: loss of swimming-algae plug formation – whole organism, Chlamydomonas reinhardtii, WT vs cilia-less mutant, absorbance, 96-well, primary screen (AID 463189).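 Further: 0% = wild type cc124 cells in DMSO and 100% = ciliumless bld1 mutant cells.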 As to conditions: Chlamydomonas reinhardtii gravitaxis, OD600 absorbance, 2 days; at 10 µM; stronger effect = higher value.
Assay [11] can be described thus: blockers of RIG-like receptor reporter activation – cell-based, Sendai virus stimulus, luciferase, 10K MLSCN set, TLR/RLR signaling modifier project, primary screen (AID 602276;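 active means inhibition at or above 50% at 10 µM; inactive means inhibition below 50%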;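 further: firefly luciferase from ISG56 promoter only with Renilla not read in this screen; 0% = Sendai virus plus DMSO and 100% = medium plus DMSO without virus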). As to conditions: HEK293 RL24 IRF3 luciferase reporter, at 10 µM, stronger effect = higher value. In general terms: In a reporter assay the amount or activity of a reporter protein is the signal.
The nature of assay [12]: TLR3 IRF3 reporter activation blockers – cell-based, poly I:C stimulus, luciferase, 10K MLSCN set, primary screen (AID 602277;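 active means inhibition of the reporter signal at or above 50%; inactive means inhibition below 50%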). To be noted: HEK293-TLR3 RL24 IRF3 luciferase reporter, at 10 µM, stronger effect = higher value.
Assay [13] concerns the target Muscarinic acetylcholine receptor M4 (Homo sapiens) (UniProt P08173). Briefly: M4-linked GIRK flux change, two-sided – cell-based, HEK293 M4/GIRK, thallium flux, BTC-AM, M4 allosteric agonist project, primary screen (AID 625;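 active means fluorescence slope after compound addition differing from the mean of all tested samples at 99.7% confidence, mostly higher but some lower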;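 further: thallium influx through GIRK channels coupled to M4 in HEK293 cells with BTC-AM dye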). As to conditions: at 10 µM, actives lie on both sides.
The mark [14] stands for this setting: measured here: cell density z-score.
[15] abbreviates: measured here: nuclear c-Myc green intensity z-score.
The mark [16] stands for this setting: measured here: nuclear pErk red intensity z-score, stronger effect = higher value.

Chain of Alpha-2C adrenergic receptor (Homo sapiens) (P18825 whole entry, looked up): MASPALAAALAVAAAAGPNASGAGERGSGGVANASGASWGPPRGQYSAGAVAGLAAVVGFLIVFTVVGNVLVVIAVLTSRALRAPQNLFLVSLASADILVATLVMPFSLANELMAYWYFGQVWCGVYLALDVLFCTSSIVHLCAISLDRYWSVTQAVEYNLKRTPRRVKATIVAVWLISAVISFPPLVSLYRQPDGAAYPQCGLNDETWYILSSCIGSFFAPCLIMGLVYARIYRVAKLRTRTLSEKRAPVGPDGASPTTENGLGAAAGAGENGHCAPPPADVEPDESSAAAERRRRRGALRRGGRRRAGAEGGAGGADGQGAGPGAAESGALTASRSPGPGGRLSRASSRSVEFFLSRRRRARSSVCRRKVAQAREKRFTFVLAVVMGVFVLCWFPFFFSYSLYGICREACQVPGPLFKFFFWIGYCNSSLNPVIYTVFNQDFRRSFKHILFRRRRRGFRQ
Chain of Voltage-gated potassium channel subunit beta-2 (Rattus norvegicus) (P62483 whole entry, looked up): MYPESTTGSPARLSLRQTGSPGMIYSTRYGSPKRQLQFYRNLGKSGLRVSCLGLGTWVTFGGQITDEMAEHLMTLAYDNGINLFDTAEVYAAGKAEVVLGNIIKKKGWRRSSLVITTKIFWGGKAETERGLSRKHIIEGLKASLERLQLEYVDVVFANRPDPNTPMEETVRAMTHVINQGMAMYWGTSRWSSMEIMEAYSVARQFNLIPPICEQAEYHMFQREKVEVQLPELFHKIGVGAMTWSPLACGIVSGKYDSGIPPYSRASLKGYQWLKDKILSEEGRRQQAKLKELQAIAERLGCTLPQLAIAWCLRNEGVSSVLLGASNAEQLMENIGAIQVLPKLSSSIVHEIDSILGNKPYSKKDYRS
Chain of Dual specificity protein phosphatase 6 (Homo sapiens) (Q16828 whole entry, looked up): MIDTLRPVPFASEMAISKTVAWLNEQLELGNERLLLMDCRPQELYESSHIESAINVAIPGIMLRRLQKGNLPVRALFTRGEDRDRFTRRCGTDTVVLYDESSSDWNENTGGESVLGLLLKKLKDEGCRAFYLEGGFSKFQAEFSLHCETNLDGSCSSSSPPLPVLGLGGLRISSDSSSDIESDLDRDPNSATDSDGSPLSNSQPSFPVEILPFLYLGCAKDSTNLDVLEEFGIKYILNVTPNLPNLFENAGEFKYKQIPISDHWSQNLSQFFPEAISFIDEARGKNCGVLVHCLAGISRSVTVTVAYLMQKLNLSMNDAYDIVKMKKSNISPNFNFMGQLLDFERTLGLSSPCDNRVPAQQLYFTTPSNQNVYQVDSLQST
Chain of Muscarinic acetylcholine receptor M4 (Homo sapiens) (P08173 whole entry, looked up): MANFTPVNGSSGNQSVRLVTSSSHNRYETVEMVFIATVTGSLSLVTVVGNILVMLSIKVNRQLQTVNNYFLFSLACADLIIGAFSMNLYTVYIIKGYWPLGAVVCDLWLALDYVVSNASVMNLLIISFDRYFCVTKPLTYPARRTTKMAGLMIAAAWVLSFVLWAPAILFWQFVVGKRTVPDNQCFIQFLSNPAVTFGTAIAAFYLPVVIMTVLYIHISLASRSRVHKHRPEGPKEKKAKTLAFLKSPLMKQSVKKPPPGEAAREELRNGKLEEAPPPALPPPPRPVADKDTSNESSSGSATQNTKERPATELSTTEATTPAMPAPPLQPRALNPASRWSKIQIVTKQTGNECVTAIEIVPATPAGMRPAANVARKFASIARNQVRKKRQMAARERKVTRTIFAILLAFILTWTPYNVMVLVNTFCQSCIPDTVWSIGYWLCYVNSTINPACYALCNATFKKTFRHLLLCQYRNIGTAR

Take `C(=C\c1ccccc1)/CN1CCN(C(c2ccccc2)c2ccccc2)CC1`: in assay [1], the cell count is 635. For the same molecule, the inhibition in assay [1] is -9.5% (inactive); in assay [3], -95.1% (inactive); in [5], 11.3% (inactive); in assay [10], 126% (active) and 125% (active); in assay [11], 9.39% (inactive); in assay [12], 26.9% (inactive). Further, in [2], the inhibition of aggregation is -21.5% (inactive). The nuclei count amounted to 107% in [2] and 131% in assay [3]. The z-score was 0.835 in [4] (setting [14]), -0.254 in assay [4] (setting [15]) and 0.957 in assay [4] (setting [16]). Further, the fluorescence slope in assay [6] is -0.448 (inactive). Also, in [7], the NADPH fluorescence slope was -6.1e-05 (inactive). Moreover, the slope in [8] is 0.00492 (inactive). Further, in [9], the call was inactive.
Turning to `Nc1ccc(S(=O)(=O)NC(=O)c2ccccc2)cc1`, the cell count in assay [1] was determined as 544. For the same molecule, the inhibition is 2.5% (inactive) in assay [1]; -116% (inactive) in assay [3]; 14.6% (inactive) in assay [5]; 5.05% (inactive) in [10]; 21.8% (inactive) in assay [11]; 34.4% (inactive) in assay [12]. For the same molecule, in [2], the inhibition of aggregation is 17.5% (inactive). The results for the nuclei count in [2] and in assay [3] were 94.6% and 110%, respectively. For the same molecule, the z-score was -1.45 in assay [4] (setting [14]), 0.254 in assay [4] (setting [15]) and 0.397 in assay [4] (setting [16]). Moreover, the fluorescence slope in [6] is -0.517 (inactive). Also, the NADPH fluorescence slope in assay [7] is -5.5e-05 (inactive). The slope in assay [8] was 0.00537 (inactive). Also, the outcome in assay [9] was inactive.
For `C[C@]12CC[C@@H]3c4ccc(OS(=O)(=O)O)cc4CC[C@H]3[C@@H]1CCC2=O`, in assay [1], the cell count was found to be 725. The inhibition in assay [1] is -2.6% (inactive); in assay [3] it was -120% (inactive); in assay [5] it was 1.48% (inactive); in [10], 2.37% (inactive); in [11], 11.2% (inactive); in [12] it was 25.7% (inactive). In assay [2], the inhibition of aggregation is 1.7% (inactive). The figures for the nuclei count in [2] and in assay [3] were 98.9% and 121%, respectively. The results for the z-score in assay [4] (setting [14]), in assay [4] (setting [15]) and in [4] (setting [16]) were 1.77, -0.742 and -1.13, respectively. Further, the fluorescence slope in assay [6] is -0.507 (inactive). Also, the NADPH fluorescence slope in [7] was -4.6e-05 (inactive). In assay [8], the slope was 0.00404 (inactive). The result in [9] was inactive.
For `CCC(=O)N[C@@H]1CC(C(C)(C)NC(=O)CC)CC=C1C` (stereo partly drawn), the cell count in [1] was 537. The inhibition in [1] was -16.4% (inactive); in [3], -21.9% (inactive); in [5] it was -6.06% (inactive); in assay [10], 6.4% (inactive); in assay [11], 18.2% (inactive); in assay [12] it was 18.8% (inactive). In addition, in [2], the inhibition of aggregation was -10.9% (inactive). Further, the nuclei count in assay [2] turned out to be 110%; in [3], 137%. For the same molecule, the z-score is -0.93 in assay [4] (setting [14]), 0.526 in [4] (setting [15]) and -0.616 in assay [4] (setting [16]). In assay [6], the fluorescence slope was -0.349 (inactive). Further, the NADPH fluorescence slope in assay [7] was -1e-06 (inactive). The slope in assay [8] is 0.00698 (inactive). Besides, the molecule was called inactive in [9].
As to `CCCN(CCC)S(=O)(=O)c1ccc(C(=O)O)cc1`, the cell count in assay [1] is 623. Also, the inhibition in assay [1] is -9.8% (inactive); in [3], -101% (inactive); in assay [5] it was -2.46% (inactive); in [10] it was -3.99% (inactive); in assay [11] it was 0.7% (inactive); in assay [12], 13.7% (inactive). The inhibition of aggregation in assay [2] is 6.1% (inactive). Besides, the nuclei count in assay [2] came out at 108%; in assay [3] it was 118%. Besides, the z-score in assay [4] (setting [14]) turned out to be 0.315; in assay [4] (setting [15]), 0.261; in [4] (setting [16]) it was 0.309. Moreover, the fluorescence slope in [6] is -0.448 (inactive). Further, in assay [7], the NADPH fluorescence slope is 3.2e-06 (inactive). Also, in assay [8], the slope was 0.00488 (inactive). Further, the result in [9] was inactive.
On to `N#CC1=C(N)N(c2ccccc2)C(c2ccccc2)C1(C#N)C#N` (stereo not drawn), for which, in assay [1], the cell count was found to be 635. The inhibition is -9.5% (inactive) in [1]; 7.2% (inactive) in [3]; -6.59% (inactive) in assay [5]; 58.7% (active) in [10]; 16.9% (inactive) in assay [11]; 17.3% (inactive) in [12]. Also, in assay [2], the inhibition of aggregation was -8% (inactive). Besides, the nuclei count in assay [2] came to 97.6%; in [3], 132%. In addition, the z-score is 0.909 in [4] (setting [14]), -0.703 in assay [4] (setting [15]) and 1.5 in [4] (setting [16]). Also, the fluorescence slope is -0.346 (inactive) in assay [6] and 0.00486 (inactive) in assay [13]. Besides, in assay [7], the NADPH fluorescence slope is -7.8e-07 (inactive). The call in [9] was inactive.
On to `COCCCC/C(=N\OCCN)c1ccc(C(F)(F)F)cc1`, for which the cell count in [1] stood at 514. For the same molecule, the inhibition in assay [1] is -7.2% (inactive); in assay [3], -121% (inactive); in assay [5] it was 9.37% (inactive); in assay [10], -1.98% (inactive) and -5.54% (inactive); in assay [11] it was 5.66% (inactive); in [12], 36.1% (inactive). Besides, the inhibition of aggregation in assay [2] is -27.7% (inactive). In addition, the nuclei count in assay [2] is 100%; in [3], 121%. The z-score was 1.11 in [4] (setting [14]), -1.18 in assay [4] (setting [15]) and 0.0602 in assay [4] (setting [16]). Besides, the fluorescence slope in assay [6] is -0.468 (inactive). In assay [7], the NADPH fluorescence slope was -6.2e-05 (inactive). In [8], the slope is 0.00513 (inactive). In addition, in assay [9], the molecule was classed as inactive.
Regarding `CC(NCCC(c1ccccc1)c1ccccc1)c1ccccc1` (stereo not drawn), in assay [1], the cell count was 619. In addition, the inhibition in assay [1] was -0.2% (inactive); in assay [3], -24.4% (inactive); in assay [5], 13.3% (inactive); in assay [10], 59.1% (active); in assay [11], 28.7% (inactive); in assay [12] it was 22.8% (inactive). The inhibition of aggregation in assay [2] was 22.8% (inactive). The nuclei count in assay [2] came out at 104%; in assay [3], 113%. For the same molecule, the figures for the z-score in assay [4] (setting [14]), in assay [4] (setting [15]) and in assay [4] (setting [16]) were 1.32, -0.571 and -1.03, respectively. The fluorescence slope in [6] is -0.492 (inactive). In addition, in [7], the NADPH fluorescence slope is -8.5e-06 (inactive). The slope in [8] was 0.00284 (inactive). Also, in assay [9], the result was inactive.
`NC(=O)N1c2ccccc2C=Cc2ccccc21`: the cell count in [1] was found to be 639. Further, the inhibition in [1] was -4.6% (inactive); in [3], -55.6% (inactive); in assay [5], 15.3% (inactive); in assay [10] it was 5.34% (inactive) and 20.1% (inactive); in [11] it was 7.49% (inactive); in assay [12], 22.1% (inactive). In addition, the inhibition of aggregation in [2] is -10.6% (inactive). Moreover, the nuclei count in assay [2] came to 110%; in assay [3] it was 127%. In addition, the z-score was -0.0512 in [4] (setting [14]), 0.625 in [4] (setting [15]) and -1.48 in assay [4] (setting [16]). Besides, the fluorescence slope in assay [6] is -0.492 (inactive). For the same molecule, the NADPH fluorescence slope in assay [7] is -4.6e-05 (inactive). Further, the slope in [8] was 0.00463 (inactive). Besides, the call in assay [9] was inactive.

For the origin of these results see PubChem BioAssay.
